Measurements taken from PubChem BioAssay (NCATS).
“And” between values parts separate entries of the source, which are not always exact repeats. Identical values can stand only once. Results filed as inconclusive are left out. A structure can be active in one record and inactive in another. Values without a mark were called inactive. The source made the active and inactive calls. The call rests on the fitted dose curve; in most records, active means well fitted curve in the direction sought with a large enough effect; inconclusive means small, poorly fitted or top-dose-only effect, or another doubt; inactive means no such curve, though single readings can be large; an effect the other way counts as inactive or inconclusive.

assay: Primary qHTS for inhibitors of nuclear receptor binding SET domain protein 2 (NSD2) in an isogenic RCH-ACV NSD2 p.E1099K mutant (9B) (AID 1645876); settings: RCH-ACV NSD2 E1099K (9B) viability, CellTiter-Glo, 72 h; series mostly up to 44.9 µM
Further: nearly all actives have a fitted effect of over 70% in size.
On the % scale 0 is the no-effect control and ±100 the full control effect; potency means the concentration at half of the fitted maximal effect.

Compound | Potency | activity change, negative = viability loss
CC[C@H](Nc1ncnc2nc[nH]c12)c1nc2cccc(F)c2c(=O)n1-c1ccccc1 | 164 nM (active) and 833 nM (active) | -6.84% [at 9.23 µM]
Cc1cc([C@@H](C)Nc2ccccc2C(=O)O)c2nc(N3CCOCC3)cc(=O)n2c1 | 2.24 µM (active) and 1.86 µM (active) | 
COc1ccc(C2=N[C@H](c3ccc(Cl)cc3)[C@H](c3ccc(Cl)cc3)N2C(=O)N2CCNC(=O)C2)c(OC(C)C)c1 | 18.6 µM (active) | 
COCCNCCCn1c(C(=O)CF)c(-c2ccc(C)cc2)c2c(N)ncnc21 | 18.6 µM (active) | 
CC(C)OC(=O)C1=CN(C(=O)c2ccc(F)c(F)c2)CC(C)(C)c2c1[nH]c1ccccc21 | inactive | 
CNC(=O)c1ccc(N2C(=S)N(c3ccc(C#N)c(C(F)(F)F)c3)C(=O)C2(C)C)cc1F | inactive | 
CN([C@@H](Cc1ccc(OS(=O)(=O)c2cccc3cnccc23)cc1)C(=O)N1CCN(c2ccccc2)CC1)S(=O)(=O)c1cccc2cnccc12 |  | 7.52% [at 4.96 µM]
C/C(=C\C(=O)Nc1ccccc1C(=O)O)c1ccc2ccccc2c1 | 20.9 µM (active) | 
CC(C)(C)OC(=O)CN(Cc1ccc(Cl)cc1)Cc1ccc([N+](=O)[O-])s1 | inactive | 
CCC(C)(C)C(=O)O[C@H]1C[C@@H](C)C=C2C=C[C@H](C)[C@H](CC[C@@H]3C[C@@H](O)CC(=O)O3)[C@H]21 | 8.33 µM (active) | 
O=C1CCCC2=C1C(c1[nH]ncc1Cl)N=C(Nc1nc3ccccc3o1)N2 (centres undefined) | inactive | 
O=C(Nc1ccc(F)c(C(F)(F)F)c1)Nc1nnc(-c2ccncc2)s1 | inactive | 
Nc1ccc(S(=O)(=O)Nc2ccnn2-c2ccccc2)cc1 | inactive | 
CN1CCN(CCCN2c3ccccc3Sc3ccc(C(F)(F)F)cc32)CC1 | 18.8 µM (active) and 16.6 µM (active) | 
CC(C)C[C@H](NC(=O)[C@@H](O)[C@H](N)Cc1ccccc1)C(=O)O | inactive | 
NC(=O)c1ccc(I)c([N+](=O)[O-])c1 | 18.6 µM (active) | 
CS(=O)(=O)c1ccc(C(=O)Nc2ccc(Cl)c(-c3ccccn3)c2)c(Cl)c1 | inactive | 
Cc1n[nH]c(C)c1Cc1sc2c(c1C(=O)N1C[C@H](O)CO1)c(=O)n(C)c(=O)n2CC(C)C | inactive | 
Oc1cccc(-c2nc(N3CCOCC3)c3oc4ncccc4c3n2)c1 | 0.118 µM (active) | 
OCCn1cc(-c2cnc3nnn(Cc4ccc5ncccc5c4)c3n2)cn1 | inactive | 
O=C(O)CCc1ccc(NCc2cccc(Oc3ccccc3)c2)cc1 | inactive | 
Cc1cc2c(F)c(Oc3ncnn4cc(OC[C@@H](C)O)c(C)c34)ccc2[nH]1 | 2.63 µM (active) | 
OCCC#Cc1nc(-c2ccc(F)cc2)c(-c2ccncc2)n1CCCc1ccccc1 | 16.4 µM (active) and 11.8 µM (active) | 
Cc1cc2c(C(C)C)c(O)c(O)c(C=O)c2c(O)c1-c1c(C)cc2c(C(C)C)c(O)c(O)c(C=O)c2c1O | 10.5 µM (active) | 
O=C(c1cc(Cc2n[nH]c(=O)c3ccccc23)ccc1F)N1CCN(C(=O)C2CC2)CC1 | 6.61 µM (active) | 
Cc1ccnc(NS(=O)(=O)c2ccc(NC(=O)Nc3ccc(S(=O)(=O)Nc4nccc(C)n4)cc3)cc2)n1 | inactive | 
NC(=O)c1ccc(-c2nc(-c3ccc4c(c3)OCCO4)c(-c3ccccn3)[nH]2)cc1 | inactive | 

assay: Primary qHTS for inhibitors of nuclear receptor binding SET domain protein 2 (NSD2) in an RCH-ACV wild type WT cells (2C) (AID 1645877); settings: RCH-ACV (leukaemia line) NSD2 WT (2C) viability, CellTiter-Glo, 72 h; series mostly up to 44.9 µM

Compound | Potency | activity change, negative = cell killing
Nc1ncnc2nc(-c3ccc(N4CCOCC4)nc3)cc(-c3cccc(Br)c3)c12 | 20.9 µM (active) | 
CC(C)c1onc(-c2c(Cl)cccc2Cl)c1COc1ccc(/C=C/c2cccc(C(=O)O)c2)c(Cl)c1 | inactive | 
c1ccc(-c2nn3c(c2-c2ccnc4cc(OCCN5CCOCC5)ccc24)CCC3)nc1 | 16.6 µM (active) | 
COc1ccccc1[C@H](c1cccc2ccccc12)[C@@](C)(C#N)C(=O)N1CCC(c2cccc(C(F)(F)F)c2)CC1 | inactive | 
CCCCNc1cc(C(=O)O)cc(S(N)(=O)=O)c1Oc1ccccc1 | inactive | 
CCOc1cc(N2CCC(O)CC2)ccc1Nc1ncc2c(n1)N(C)c1ccccc1C(=O)N2C | 2.63 µM (active) | 
O=C1[C@H](Cc2ccc(O)cc2)N2C(=O)CCN(C(=O)NCc3ccccc3)[C@H]2CN1Cc1cccc2ccccc12 | 3.72 µM (active) | 
CC[C@H](Nc1ncnc2nc[nH]c12)c1nc2cccc(F)c2c(=O)n1-c1ccccc1 | 231 nM (active) and 1.18 µM (active) | -1.09% [at 9.23 µM]
Cc1cc([C@@H](C)Nc2ccccc2C(=O)O)c2nc(N3CCOCC3)cc(=O)n2c1 | 2.51 µM (active) and 1.66 µM (active) | 
COc1ccc(C2=N[C@H](c3ccc(Cl)cc3)[C@H](c3ccc(Cl)cc3)N2C(=O)N2CCNC(=O)C2)c(OC(C)C)c1 | 18.6 µM (active) | 
COCCNCCCn1c(C(=O)CF)c(-c2ccc(C)cc2)c2c(N)ncnc21 | 16.6 µM (active) | 
CC(C)OC(=O)C1=CN(C(=O)c2ccc(F)c(F)c2)CC(C)(C)c2c1[nH]c1ccccc21 | inactive | 
CNC(=O)c1ccc(N2C(=S)N(c3ccc(C#N)c(C(F)(F)F)c3)C(=O)C2(C)C)cc1F | inactive | 
CN([C@@H](Cc1ccc(OS(=O)(=O)c2cccc3cnccc23)cc1)C(=O)N1CCN(c2ccccc2)CC1)S(=O)(=O)c1cccc2cnccc12 |  | 9.55% [at 4.96 µM]
CCC(C)(C)C(=O)O[C@H]1C[C@@H](C)C=C2C=C[C@H](C)[C@H](CC[C@@H]3C[C@@H](O)CC(=O)O3)[C@H]21 | 8.33 µM (active) | 
O=C1CCCC2=C1C(c1[nH]ncc1Cl)N=C(Nc1nc3ccccc3o1)N2 (centres undefined) | inactive | 
Nc1ccc(S(=O)(=O)Nc2ccnn2-c2ccccc2)cc1 | inactive | 
CN1CCN(CCCN2c3ccccc3Sc3ccc(C(F)(F)F)cc32)CC1 | 23.7 µM (active) and 16.6 µM (active) | 
CC(C)C[C@H](NC(=O)[C@@H](O)[C@H](N)Cc1ccccc1)C(=O)O | inactive | 
NC(=O)c1ccc(I)c([N+](=O)[O-])c1 | 16.6 µM (active) | 
CS(=O)(=O)c1ccc(C(=O)Nc2ccc(Cl)c(-c3ccccn3)c2)c(Cl)c1 | inactive | 
Cc1n[nH]c(C)c1Cc1sc2c(c1C(=O)N1C[C@H](O)CO1)c(=O)n(C)c(=O)n2CC(C)C | inactive | 
Oc1cccc(-c2nc(N3CCOCC3)c3oc4ncccc4c3n2)c1 | 0.166 µM (active) | 
OCCn1cc(-c2cnc3nnn(Cc4ccc5ncccc5c4)c3n2)cn1 | inactive | 
O=C(O)CCc1ccc(NCc2cccc(Oc3ccccc3)c2)cc1 | inactive | 
OCCC#Cc1nc(-c2ccc(F)cc2)c(-c2ccncc2)n1CCCc1ccccc1 | 18.4 µM (active) and 9.34 µM (active) | 
Cc1cc2c(C(C)C)c(O)c(O)c(C=O)c2c(O)c1-c1c(C)cc2c(C(C)C)c(O)c(O)c(C=O)c2c1O | 9.34 µM (active) | 
O=C(c1cc(Cc2n[nH]c(=O)c3ccccc23)ccc1F)N1CCN(C(=O)C2CC2)CC1 | 3.72 µM (active) | 
Cc1ccnc(NS(=O)(=O)c2ccc(NC(=O)Nc3ccc(S(=O)(=O)Nc4nccc(C)n4)cc3)cc2)n1 | inactive | 
NC(=O)c1ccc(-c2nc(-c3ccc4c(c3)OCCO4)c(-c3ccccn3)[nH]2)cc1 | inactive | 
